Data published in PubChem BioAssay (Tox21).
Where “and” joins values, the source holds several entries; their conditions need not be identical. Equal entries are not always repeated. More than one record can exist for a structure, and the calls need not agree. Calls of active or inactive are those of the source. Entries that show only a call come without a potency. Calls follow the shape of the full dose curve.
Potency is read from the fitted curve at half-maximal effect.

What follows are molecules tested against Thyrotropin-releasing hormone receptor (Homo sapiens) (UniProt P34981) (assay: qHTS assay to identify small molecule agonists of the thyrotropin-releasing hormone receptor (TRHR) signaling pathway (AID 1346891)). Conditions: TRHR-HEK293 calcium fluorescence, agonist mode; series mostly up to 57.6 µM.
Chain of Thyrotropin-releasing hormone receptor (Homo sapiens) (P34981 whole entry, looked up): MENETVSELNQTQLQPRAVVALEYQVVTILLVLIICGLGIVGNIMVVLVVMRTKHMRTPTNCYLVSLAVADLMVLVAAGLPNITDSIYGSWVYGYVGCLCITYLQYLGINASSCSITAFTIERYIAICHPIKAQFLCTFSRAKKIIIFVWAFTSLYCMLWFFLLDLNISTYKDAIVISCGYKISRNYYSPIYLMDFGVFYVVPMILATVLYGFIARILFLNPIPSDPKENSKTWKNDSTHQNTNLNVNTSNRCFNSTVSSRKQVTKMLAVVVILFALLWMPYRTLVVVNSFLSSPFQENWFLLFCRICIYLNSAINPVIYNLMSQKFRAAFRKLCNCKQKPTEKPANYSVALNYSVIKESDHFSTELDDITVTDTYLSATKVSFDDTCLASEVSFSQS
Text: National Center for Advancing Translational Sciences [NCATS] NIH Chemical Genomics Center [NCGC] U.S. Environmental Protection Agency [EPA] National Institutes of Environmental Health Sciences [NIEHS] National Toxicology Program [NTP] Assay overview: Thyrotropin-releasing hormone (TRH) receptor (TRHR) is a G-protein-coupled receptor which binds the tripeptide thyrotropin releasing hormone. TRHR is found in the brain and, when bound by TRH, acts (through phospholipase C) to increase intracellular inositol trisphosphate. It plays a crucial role in the anterior pituitary where it controls the synthesis and secretion of thyroid stimulating hormone and prolactin. The TRHR-Hek293 assay is a cell-based assay, and it has the potential to screen G protein-coupled receptors. A compound/drug can either activate (agonist) or suppress (antagonist) GPCRs that can be monitored by levels of intracellular calcium. Using this assay, the Tox21 10K compound library was screened to identify potential TRHR agonists.
Assay Protocol Summary: The TRHR-Hek293 cells were dispensed at 1500cells/4uL/well in 1536-well black-clear bottom plates using a Multidrop dispenser. After the assay plates were incubated at a 37 C/5% CO2 incubator for 18 hours, 4 uL of Dye-Loading Solution was added to each well. The plates were incubated at 37 C for 2 hours. For agonist mode, 23 nL of compounds dissolved in DMSO, positive controls or DMSO only was transferred to the assay plate by a pin tool. The fluorescence intensity in the plates was measured using FDSS 7000EX kinetic plate reader for 3 min at 1 sec intervals. Each test compound was measured at 15 concentrations and in triplicates.
For `CCCCCCCCCC[N+](C)(C)CCCCCCCCCC`, the Potency was “inactive”.
In the case of `CN(CCCC(=O)c1cccnc1)N=O`, the Potency is reported as “inactive”.
With `SCc1ccco1` the Potency was “inactive”.
In the case of `Cc1cc(SCc2sc(-c3ccc(C(F)(F)F)c(F)c3)nc2C)ccc1OCC(=O)O`, the Potency is reported as “inactive”.
For `COc1ccc(/C(=C/C(=O)N2CCOCC2)c2ccc(Cl)cc2)cc1OC`, the Potency was “inactive”.
For `NC(=O)c1ccc(N)nc1`, the Potency was “inactive”.
With `CCSC(C)CC1CC(=O)C(/C(CC)=N/OC/C=C/Cl)=C(O)C1` (stereo not given) the Potency was “inactive”.
For `CC1(C)C(/C=C(\Cl)C(F)(F)F)C1C(=O)OC(C#N)c1cccc(Oc2ccccc2)c1` (stereo not given), the Potency was “inactive”.
In the case of `N#CCCC(Br)(C#N)CBr` (stereo not given), the Potency is reported as “inactive”.
In the case of `ClC(Cl)=C(c1ccc(Cl)cc1)c1ccc(Cl)cc1`, the Potency is reported as “inactive”.
For `C[C@]12CC[C@H](O)C[C@H]1CC[C@@H]1[C@@H]2C[C@@H](O)[C@]2(C)[C@@H](C3=CC(=O)OC3)CC[C@]12O`, the Potency was “inactive”.
With `O=C(O)C1C2CCC(O2)C1C(=O)O` (stereo not given) the Potency was “inactive”.
With `O=C(CCl)C(Cl)Cl` the Potency was “inactive”.
`C[As+](C)(C)CC(=O)[O-]` was tested, and the Potency was “inactive”.
For `Clc1ccc(C(c2ccc(Cl)cc2)C(Cl)(Cl)Cl)cc1`, the Potency was “inactive”.
`S=C=Nc1cccc2ccccc12` was tested, and the Potency was “inactive”.
For `N#CNC#N`, the Potency was “inactive”.
`O=C/C(Cl)=C(/Cl)C(=O)O` was tested, and the Potency was “inactive”.
With `O=C(NC(=O)c1c(F)cccc1F)Nc1cc(Cl)c(OC(F)(F)C(F)F)c(Cl)c1` the Potency was “inactive”.
For `CCOP(=S)(OCC)SCS(=O)(=O)C(C)(C)C`, the Potency was “inactive”.
With `CNC(C)Cc1ccc2c(c1)OCO2` (stereo not given) the Potency was “inactive”.
In the case of `CCCCCCCCCCCCCCCC[N+](C)(C)C`, the Potency is reported as “inactive and 27.5 µM (active)”.
`Nc1ccc(Sc2ccc(N)cc2)cc1` was tested, and the Potency was “inactive”.
In the case of `Cc1cc(C(F)(C(F)(F)F)C(F)(F)F)ccc1NC(=O)c1cccc(I)c1C(=O)NC(C)(C)CS(C)(=O)=O`, the Potency is reported as “inactive”.
`O=[N+]([O-])c1ccc(Oc2ccc(C(F)(F)F)cc2[N+](=O)[O-])cc1` was tested, and the Potency was “inactive”.
In the case of `Cc1cc(C(C)(C)c2cc(C)c(O)c(C)c2)cc(C)c1O`, the Potency is reported as “inactive”.
With `CCOc1cc(C(C)(C)C)ccc1C1COC(c2c(F)cccc2F)=N1` (stereo not given) the Potency was “inactive”.
For `COc1cccc(C(=O)CCN[C@@H](C)[C@H](O)c2ccccc2)c1`, the Potency was “inactive”.
With `CCCCCCCCCCBr` the Potency was “inactive”.
In the case of `ClC1=C(Cl)C2(Cl)C3C(Cl)C(Cl)CC3C1(Cl)C2(Cl)Cl` (stereo not given), the Potency is reported as “inactive”.
With `N#Cc1c(-c2ccc(Cl)cc2)[nH]c(C(F)(F)F)c1Br` the Potency was “inactive”.
`O=C(Nc1ccc2[nH]ccc2c1)c1cc2cc(F)ccc2n1Cc1cccc(F)c1` was tested, and the Potency was “inactive”.
With `CC(Cl)CN(C)C` (stereo not given) the Potency was “inactive”.
With `C[C@@H]1O[C@@H](O[C@H]2C[C@@H](O)[C@]3(CO)[C@H]4[C@H](O)C[C@]5(C)[C@@H](C6=CC(=O)OC6)CC[C@]5(O)[C@@H]4CC[C@]3(O)C2)[C@H](O)[C@H](O)[C@H]1O` the Potency was “inactive”.
`CN(C)c1ccc(N=Nc2ccccc2)cc1` was tested, and the Potency was “inactive”.
In the case of `Oc1c(Br)c(Br)c(Br)c(Br)c1Br`, the Potency is reported as “inactive”.
For `CC[C@H]1C[C@@H]2C[C@H]3c4[nH]c5ccc(OC)cc5c4CCN(C2)[C@@H]13`, the Potency was “inactive”.
For `CC(C)(C)c1ccc(CSc2cnn(C(C)(C)C)c(=O)c2Cl)cc1`, the Potency was “inactive”.
`O=C(CCl)Nc1ccccc1` was tested, and the Potency was “inactive”.
With `COc1cc(N)c(Cl)cc1C(=O)NC1CN2CCC1CC2` (stereo not given) the Potency was “inactive”.
